Results from PubChem BioAssay AID372 (MTDP, 2006).
Out of some 100,000 compounds screened, about 770 (0.77%) were called active. Only a selection was taken, and actives are over-represented in it overall. A number with no mark means an inactive call. Cut-off read from the data, not from the text of the source: active = inhibition above about 50%; inactive = the rest.

Biological target: Gag-Pol polyprotein (Human immunodeficiency virus type 1 group M subtype B (isolate HXB2)) (UniProt P04585)
Test: RNase H inhibition, HIV 1 Gag Pol polyprotein, FRET biochemical assay, screening (AID 372)
Conditions: HIV-1 RT RNase H, FRET RNA/DNA substrate fluorescence; at 10 µM; active compounds read high

Row | Compound | inhibition
1 | Cc1cc([N+](=O)[O-])c(C)cc1-c1ccc(C=C2C(=O)NC(=O)NC2=O)o1 | 16%
2 | Cn1cccc1/C=C1/C(=O)NC(=S)N(c2ccc(Cl)cc2)C1=O | 41%
3 | O=c1c2ccccc2nc(CSc2ncnc3ccccc23)n1-c1ccccc1 | 16%
4 | Cc1cc(-c2ccc(C=C3C(=O)NC(=S)NC3=O)o2)c(C)c([N+](=O)[O-])c1 | 27%
5 | O=C1NC(=S)NC(=O)C1=Cc1ccc(-c2ccc([N+](=O)[O-])cc2Br)o1 | 56% (active)
6 | CCc1ccc(CN2CCN(C(=O)COc3ccc4ccccc4c3)CC2)cc1 | 19%
7 | O=[N+]([O-])c1ccc(N2CCNCC2)cc1N1CCOCC1 | 3%
8 | COc1ccc(Br)cc1CN1CCN(C(=O)COc2ccc3ccccc3c2)CC1 | 42%
9 | O=Cc1cn(Cc2c(Cl)cccc2Cl)c2ccccc12 | 34%
10 | C/C(=C\c1ccc(Cl)cc1Cl)[N+](=O)[O-] | 51% (active)
11 | COc1ccc(O)c(CN2CCN(c3ccccc3OC)CC2)c1 | 3%
12 | O=C1NC(=O)N(Cc2ccco2)C(=O)/C1=C\c1ccc(-c2cccc([N+](=O)[O-])c2)o1 | 57% (active)
13 | COc1cc(C)c(C=C(C#N)C#N)cc1C | 50% (active)
14 | CN1C(=O)/C(=C\c2cn(Cc3ccccc3)c3ccccc23)C(=O)NC1=S | 15%
15 | CN1C(=O)NC(=O)/C(=C/c2ccc(-c3ccc([N+](=O)[O-])cc3Br)o2)C1=O | 26%
16 | O=C1NC(=S)NC(=O)C1=Cc1ccc(OCc2cccc(C(=O)O)c2)cc1 | 5%
17 | COc1cc(OC)c(OC)cc1C=C(C#N)C#N | 4%
18 | O=C1NC(=S)NC(=O)C1=Cc1ccc(-c2ccc(C(=O)O)cc2)o1 | 14%
19 | Cc1c(-c2ccc(C=C3C(=O)NC(=O)NC3=O)o2)ccc([N+](=O)[O-])c1C | 18%
20 | COc1ccc(/C=C2/C(=O)N(c3ccccc3)C(=S)N(c3ccccc3OC)C2=O)c(OC)c1 | 5%
21 | O=C(COc1ccc2ccccc2c1)N1CCN(Cc2ccccc2C(F)(F)F)CC1 | 51% (active)
22 | O=C(COc1ccccc1)Nc1ccc(Cl)cc1C(=O)c1ccccc1 | 37%
23 | Cc1cccc(-n2c(/C=C/c3ccco3)nc3ccccc3c2=O)c1 | 4%
24 | C=CCN1C(=O)NC(=O)/C(=C\c2ccc(O)c(OC)c2)C1=O | 0%
25 | COc1ccc(C2c3c(c4ccccc4oc3=O)Oc3c2c(=O)oc2ccccc32)cc1Cn1nc(C)c([N+](=O)[O-])c1C | 16%
26 | CSc1ccc(C2C(C#N)=C(N)Oc3c2c(=O)oc2ccccc32)cc1 (configuration not stated) | 7%
27 | COc1ccc(CN2CCN(CCO)CC2)c(OC)c1 | 9%
